# High-throughput results deposited in PubChem by National Center for Advancing Translational Sciences (NCATS).
# Only some compounds are listed: those with a hit (about 19% of all), similar ones and a draw of the others.
# KB-3-1 tox – kills parental KB-3-1 adenocarcinoma cells; Potency, µM (titrated, usually from 46.1 µM), hits mostly cytotoxic; actives 1.4% (n = 400,000); KB-3-1 viability, CellTiter-Glo ATP luminescence, 72 h; further: nearly all actives have a fitted effect of over 60% in size
#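 Cells are dispensed, compounds pinned in, plates held at 37 °C for 72 h, then CellTiter-Glo is added and luminescence read after 10 minutes. Cell line: parental KB-3-1 in phenol-red-free DMEM, 10% FBS.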
# HT1080 IDH1KD tx – kills HT-1080 cells with IDH1 knockdown | Potency, µM (top dose mostly 46.1 µM), inactives show at the highest dose activity, negative = toxicity, most hits filed as cytotoxic | actives 2% (n = 360,000) | HT-1080 IDH1 knockdown viability, ATP luminescence, 48 h;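 further: 0% = DMSO wells and -100% = cell-free medium wells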
#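 Viability of IDH1-knockdown HT-1080 fibrosarcoma cells was assessed by CellTiter-Glo after 48 h at 37 °C with titrated compound; concentration-effect curves were classified by fit quality and response size.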
# DT40 TDP1 CPT – DT40-hTDP1 cell growth loss with CPT. chicken DT40 Tdp1-/-;hTDP1 cells + 20 nM CPT, ATP luminescence, 48 h. Potency, µM (highest dose often 46.2 µM), without a hit: at the highest dose activity change, negative = growth inhibition, actives largely listed as inhibitors. actives 12% (n = 420,000); further: nearly all actives have a fitted effect of over 55% in size
#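 Cell growth measured by CellTiter-Glo luminescence after a minimum 48 h, 37 C compound exposure with 20 nM CPT in Tdp1-knockout DT40 cells stably expressing hTDP1, seeded 400/well; qHTS titration format.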
# HT1080NT lethal – kills 2HG-producing HT-1080-NT fibrosarcoma cells; HT-1080-NT fibrosarcoma viability, CellTiter-Glo ATP luminescence, 48 h; Potency, µM (titrated, usually from 46.1 µM), without a hit: at the highest dose activity, negative = less viability, actives largely listed as cytotoxic; actives 1.6% (n = 360,000);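 further: NT is the 2HG producing partner of a matched IDH1 knockdown line; 0% = DMSO-treated cells and -100% = media-only wells without cells; nearly all actives have a fitted effect of over 55% in size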
#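 Luminescent CellTiter-Glo readout after 48 hours of compound exposure at 37 degrees C defined viability of HT-1080-NT cells. Activity was normalized to DMSO wells and cell-free media wells; concentration-response curves were fitted and assigned curve classes.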
# KB-V1 MDR tox – KB-V1 MDR subline cytotoxicity | actives 3.4% (n = 400,000) | KB-V1 MDR cells viability, CellTiter-Glo, 72 h | Potency, µM (highest dose often 46.1 µM), hits mostly cytotoxic; further: nearly all actives have a fitted effect of over 60% in size
#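 KB-V1 MDR subline cells in DMEM (phenol-red free, 10% FBS) exposed to compounds in qHTS concentration series for 72 h at 37 degrees C. Viability read by CellTiter-Glo luminescence; concentration-effect curves fitted after normalization and correction.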
# DT40 TDP1 no CPT – qHTS for Inhibitors of human tyrosyl-DNA phosphodiesterase 1 (TDP1): qHTS in cells in absence of CPT | DT40 Tdp1-/- hTDP1 cells, no CPT, ATP luminescence, 48 h | Potency, µM (top dose mostly 46.2 µM), without a hit: top-dose activity change, negative = growth inhibition, most hits filed as inhibitors | actives 15% (n = 420,000) | AID 686978, 2013; further: nearly all actives have a fitted effect of over 55% in size
#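 A cellular qHTS used chicken DT40 cells lacking endogenous Tdp1 but carrying stably transfected human TDP1. Compounds were applied without camptothecin, and cell growth kinetics were judged by ATP-dependent luminescence after ≥48 hr.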
# * = called active by the depositor; i = inactive; ? = inconclusive; . = no result given; [ ] = dose if it differs, or a comment. The call rests on the fitted dose curve; in most records, active means well fitted curve in the direction sought with a large enough effect; inconclusive means small, poorly fitted or top-dose-only effect, or another doubt; inactive means no such curve, though single readings can be large; an effect the other way counts as inactive or inconclusive. Unless noted, on the % scale 0 is the no-effect control and ±100 the full control effect; potency means the concentration at half of the fitted maximal effect.
SMILES,KB-3-1 tox,HT1080 IDH1KD tx,DT40 TDP1 CPT,HT1080NT lethal,KB-V1 MDR tox,DT40 TDP1 no CPT
Fc1ccccc1C(NCCc1ccc(Cl)cc1)c1nnc(-c2ccccc2)o1 (configuration not stated),i,.,18µM*,.,?,?
N/C(=N/OC(=O)c1ccc(Cl)cc1)c1ncc([N+](=O)[O-])s1,i,8%,16µM*,22%,i,21µM*
O=C(NCCc1csc(-c2cccnc2)n1)c1cccs1,i,9%,?,8%,i,21µM*
COc1ccc(C(C)(O)c2nc(-c3ccncc3)cs2)cc1 (configuration not stated),?,?,5.8µM*,?,?,5.8µM*
COc1ccc(NC(=O)CSc2ccc3nnc(-c4ccccn4)n3n2)c(OC)c1,i,6%,?,3%,i,2%
COc1ccccc1-c1cc(C(=O)N2CCCC2)no1,i,-12%,4%,-6%,?,-12%
CCOC(=O)c1ccc(NC(=O)CC2Nc3cccc4cccc(c34)NC2=O)cc1 (configuration not stated),.,.,2.6µM*,.,.,2.6µM*
CC1CCCCC1NC(=O)COC(=O)c1ccc([N+](=O)[O-])o1 (configuration not stated),i,2%,10%,7%,i,-10%
COc1ccc(/C=C(\NC(=O)c2ccco2)C(=O)NCc2ccco2)cc1,i,25%,-10%,?,i,?
CCC(Sc1nnc(C)n2c1cc1occc12)C(=O)Nc1ccccc1OC (configuration not stated),i,.,?,.,i,21µM*
COc1ccccc1NS(=O)(=O)c1cc(NC(=O)c2ccc3c(c2)OCCO3)ccc1C,i,-3%,-5%,-4%,i,-20%
O=C(NC(=O)c1c(Cl)cccc1Cl)Nc1ccc(Oc2cccnc2)nc1,i,-18%,0%,-20%,i,?
CCOc1cc(C(=O)Nc2ccc3c(c2)n(C)c(=O)c(=O)n3C)cc(OCC)c1OCC,i,.,?,.,i,?
CC(C)(C)NS(=O)(=O)c1ccc2nc(NC(=O)Cc3cccs3)sc2c1,?,?,?,?,?,15µM*
COc1ccc(CN(C)C(=O)c2cc(-c3ccccc3)nc3ccc(C)cc23)c(OC)c1OC,i,-6%,18µM*,-7%,?,16µM*
CCOc1c(Br)cc(C(=O)Nc2cccc(S(=O)(=O)N3CCOCC3)c2)cc1OC,i,-15%,?,-20%,?,23µM*
Cc1ccc(-n2c(=O)c3c(c4cc(C)ccc4n3C)n(CC(=O)Nc3cc(C)cc(C)c3)c2=O)cc1,i,.,1%,.,i,-14%
CN1N=C(C(C)(C)C)CSC1=Nc1ccccc1,i,3%,2%,4%,i,?
CN(C)c1ccc(C(C(=O)NCC2CCCO2)N(Cc2ccco2)C(=O)c2snc(C(N)=O)c2N)cc1 (configuration not stated),i,-13%,?,-12%,i,?
CC1(c2ccc(Cl)cc2Cl)NC(=O)N(CC(=O)NC2CCCCC2)C1=O (configuration not stated),.,-4%,?,0%,.,-22%
CCOc1ccc(CC(=O)Nc2ccc(S(=O)(=O)N3CCCC3)cc2)cc1,.,-8%,?,2%,.,15µM*
Cc1nn(-c2ccccc2)c2c1C(c1ccc([N+](=O)[O-])cc1)N1C(=N2)C(=O)Nc2ccccc21 (configuration not stated),23µM*,-25%,?,-17%,18µM*,15µM*
O=S(=O)(c1ccccc1)N1CCC2(CC1)CN(c1ccncc1)C2,.,.,?,.,.,9.2µM*
CC1CCN(c2cc(N)c(Cl)cc2[N+](=O)[O-])CC1,i,-15%,-3%,-5%,i,-22%
Cc1ccc(Nc2nc3ccccc3n3cnnc23)c(Cl)c1,i,10%,-23%,28%,i,-30%
SMILES,KB-3-1 tox,HT1080 IDH1KD tx,DT40 TDP1 CPT,HT1080NT lethal,KB-V1 MDR tox,DT40 TDP1 no CPT
O=C(C1Cc2ccccc2CN1S(=O)(=O)c1ccccc1[N+](=O)[O-])N1CCOCC1 (configuration not stated),.,-2%,21µM*,18%,.,?
Cc1cc(C)c2sc(N(CCCN(C)C)C(=O)c3ccc(S(=O)(=O)N(C)Cc4ccccc4)cc3)nc2c1,?,-22%,?,-18%,21µM*,?
Cc1ccccc1CSc1nc2ccccc2c(=O)n1C,?,1%,?,-3%,i,26µM*
COc1cccc(C(=O)Nc2ccc(NC(=O)c3ccco3)nc2)c1,i,24%,-14%,29%,i,?
CN1C(=O)CSc2ccc(NC(=O)Nc3ccccn3)cc21,?,?,29µM*,-29%,i,?
COc1ccc(CCN(C)C(=O)c2cc(-c3ccccc3)nc3ccc(C)cc23)cc1OC,i,-5%,?,0%,i,?
Cc1ccc(NC2c3ccccc3C(=O)N2c2cccnc2)cc1 (configuration not stated),i,-16%,7%,5%,?,4%
COc1ccc(C#CC2=CC(=O)CC(C)(C)C2)cc1,i,-9%,?,-13%,i,?
Cc1ccccc1CN(C)C[C@@H]1OCc2cnnn2CCCC(=O)N([C@@H](C)CO)C[C@H]1C,i,13%,-17%,5%,?,-27%
CCc1ccc(NCc2cc3cc4c(cc3n(CC(=O)Nc3ccccc3C)c2=O)OCCO4)cc1,i,.,.,.,i,.
Cn1cccc1/C=C1\SC(=Nc2cccc(O)c2)NC1=O,?,15µM*,21µM*,?,i,21µM*
O=C(Cc1ccc(OCCCc2ccccc2)cc1)NO,i,.,11µM*,.,i,14µM*
